Bioassay records from PubChem BioAssay.
This is a sample that favours compounds with a hit; in the whole collection about 8.2% have one here.
MCF10A rerep: inducers of DNA re-replication in MCF 10A breast cells | MCF 10A DNA re-replication, Hoechst nuclear intensity, 48 h | Potency, µM (highest dose often 46.1 µM), inactives show top-dose activity, positive = re-replication, usual class: activators | actives 2.9% (n = 350,000) | AID 624296; note: % of control where 0% means no effect; nearly all actives have a fitted effect of over 50% in size
KB-3-1 cytotox: KB-3-1 parental cell cytotoxicity; KB-3-1 viability, CellTiter-Glo ATP luminescence, 72 h; Potency, µM (top dose mostly 46.1 µM), actives largely listed as cytotoxic; actives 1.4% (n = 400,000); AID 1347075; note: % is set by controls: 0 for no effect and ±100 for the full control effect; nearly all actives have a fitted effect of over 60% in size
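Viability of parental KB-3-1 cells, measured by CellTiter-Glo luminescence, followed a 72 h incubation at 37 °C with pinned compounds in phenol-red-free DMEM containing 10% FBS.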
SW480 rerep: inducers of DNA re-replication in SW480 colon cancer cells; Potency, µM (series often up to 46.1 µM), inactives show at the top dose re-replication activation, most hits filed as activators; SW480 DNA re-replication, Hoechst DNA content imaging, 48 h; actives 1.8% (n = 340,000); note: % of control where 0% means no effect; nearly all actives have a fitted effect of over 55% in size
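Quantitative HTS format with DMSO vehicle controls; 48 hr drug incubation at 37 C, then 40 min Hoechst staining and scanning imager measurement at 405 nm excitation.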
KB-V1 cytotox: KB-V1 MDR subline cytotoxicity; KB-V1 MDR cells viability, CellTiter-Glo, 72 h; Potency, µM (series often up to 46.1 µM), usual class: cytotoxic; actives 3.4% (n = 400,000); AID 1347076; note: % is set by controls: 0 for no effect and ±100 for the full control effect; nearly all actives have a fitted effect of over 60% in size
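Cells of the MDR subline KB-V1 are plated, dosed with compound at multiple concentrations, and incubated 72 h at 37 degrees C; CellTiter-Glo is then added and luminescence read after 10 min.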
ELG1 repair inh: inhibitors of ELG1-dependent DNA repair in HEK293T cells. HEK293T ELG1-luciferase reporter, luminescence, 16 h; DNA damage induced by 5-fluorouridine. Potency, µM (highest dose often 46.1 µM), for inactives: top-dose activity change, negative = inhibition, actives largely listed as inhibitors. actives 2.3% (n = 330,000). AID 504467; note: % is set by controls: 0 for no effect and ±100 for the full control effect; nearly all actives have a fitted effect of over 55% in size
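DMSO vehicle served as the neutral condition. Each well held 2,000 cells given 5-fluorouridine plus compound; after 16 hr at 37 °C/5% CO2, ONE-Glo was added and luciferase measured 30 min later.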
The depositor's hits bear a star; i = inactive; ? = inconclusive; . = not tested or not shown; [ ] = another dose, or the depositor's remark. Calls come from the whole dose curve; as a rule, active = well fitted curve in the direction sought with a large enough effect; inconclusive = small, poorly fitted or top-dose-only effect, or another doubt; inactive = no such curve, though single readings can be large; an effect the other way counts as inactive or inconclusive. Potency is the fitted concentration of half-maximal effect.

SMILES	MCF10A rerep	KB-3-1 cytotox	SW480 rerep	KB-V1 cytotox	ELG1 repair inh
CCOc1ccc(C(=O)NCC(=O)Nc2ccc3c(c2)OCO3)cc1OCC	8%	i	-78%	i	19%
CC(=O)c1sc(NC(=O)CSCc2c(C)noc2C)nc1-c1ccccc1	6%	i	0%	i	-33%
O=C1NC(c2ccccc2O)Nc2ccccc21 (stereo unspecified)	2%	i	-1%	i	6%
COc1ccc(-c2ccc(CCC(=O)O)o2)cc1	?	?	?	i	?
COc1cc(C(C)=O)ccc1Oc1ncnc2c1cnn2-c1ccccc1	9%	i	-4%	15µM*	14%
COc1ccc(C)cc1NC(=O)c1nnn(Cc2cccc(Br)c2)c1N	.	?	.	i	.
CC1(C(=O)Nc2cccc(Oc3ccccc3)c2)Cc2c(-c3ccc4c(c3)OCO4)ccnc2O1 (stereo unspecified)	.	4.6µM*	.	5.8µM*	.
O=C(O)c1ccc(/C=N/NC(=O)C2CC2(c2ccccc2)c2ccccc2)cc1 (stereo unspecified)	.	.	.	.	-9%
O=C(O)c1ccccc1Nc1ccc([N+](=O)[O-])cc1	10%	9.2µM*	2%	?	?
Cc1ccccc1-c1nnc(SC(C)C(=O)NC2CCCC2)o1 (stereo unspecified)	1%	i	-3%	21µM*	-2%
Cc1cc(C)c2cc(CN(CCO)C(=O)Nc3ccc(Cl)cc3)c(=O)[nH]c2c1	?	i	?	i	18µM*
CCOc1ccc(Oc2ccccc2NC(=O)CSCC(=O)Nc2cc(C)on2)cc1	20%	?	0%	?	21%
COc1ccccc1N1CCN(c2ncc(C(=O)N3CCN(c4cccc(Cl)c4)CC3)c3ccccc23)CC1	16%	i	?	i	5.2µM*
CN(N=O)c1ccc2c(c1)Cc1ccccc1-2	.	i	.	i	.
Cn1c(=O)c(C(=O)CN2CCCCCC2)c(N)n(Cc2ccccc2)c1=O	?	i	0%	i	-12%
CC(C)(C)OC(=O)N1O[C@H]2C[C@@H]1[C@@H]1[C@@H]2N=NN1C12CC3CC(CC(C3)C1)C2	-3%	i	21µM*	i	3%
CCOC(=O)C(NC(=O)c1ccccc1)(OCC1(CC)COC1)C(F)(F)F (stereo unspecified)	0%	i	-3%	18µM*	8%
COCCN1CCN(C(=O)c2ccc3nc(Cc4ccc(OC)c(OC)c4)oc3c2)CC1	17%	4.6µM*	?	?	16%
c1ccc2c(c1)c1c(c3ccccc32)CN2CCCC2C1 (stereo unspecified)	?	?	18µM*	16µM*	.
O=C(COC(=O)C1(c2ccc(Cl)cc2)CCCC1)NCc1ccco1	-37%	i	-2%	?	-17%
Cc1ccc(NC(=O)CCc2ccc(C)o2)c(C)c1	2%	?	10%	?	7%
Cc1ccc(S(=O)(=O)N2CCN(S(=O)(=O)N3CCCCC3)CC2)cc1C	-31%	i	-5%	i	14%
CC(=O)NC(c1ccco1)c1cc(Cl)c2cccnc2c1O (stereo unspecified)	.	i	.	i	.
CCN(Cc1ccccc1)S(=O)(=O)c1c(C)[nH]c(C)c1C(=O)N1CCCCC1	0%	i	-5%	i	-3%
COc1ccc(C(=O)/C=C/c2cn(CC(O)CN3CCCCCC3)c3ccccc23)cc1OC (stereo unspecified)	.	?	.	i	.
SMILES	MCF10A rerep	KB-3-1 cytotox	SW480 rerep	KB-V1 cytotox	ELG1 repair inh
O=c1[nH]c2ccccc2c2oc(CCl)nc12	21µM*	i	-5%	?	?
CC(=O)c1ccc(NC(=O)c2ccc(C)c(S(=O)(=O)N3CCOCC3)c2)cc1	-3%	i	-6%	i	?
O=C(Nc1nc2ccccc2[nH]1)c1ccccc1F	?	?	?	7.3µM*	?
CCOC(=O)c1c(NC(=O)c2ccc(S(=O)(=O)N3CCOCC3)cc2)sc2c1CCN(C)C2	?	i	?	i	-7%
CCCc1c(NC(=O)Nc2ccc(F)cc2)cnn1-c1ccc(Cl)cc1	?	9.2µM*	?	?	-16%
C=CCn1c(COc2ccc(F)cc2)nnc1SCC(=O)c1c[nH]c2c(CC)cccc12	6%	i	1%	13µM*	4%
Cc1[nH]n(-c2ccccc2)c(=O)c1/C=N/NC(=O)c1cccc(F)c1	13%	?	?	?	?
O=C(NC(Cc1ccccc1)C(=O)O)/C(=C/c1cccc([N+](=O)[O-])c1)NC(=O)c1cccc(Br)c1 (stereo unspecified)	-3%	i	-10%	?	1%
CCC(=O)N(c1nnc(SC(C)C(=O)Nc2ccc(N3CCOCC3)cc2)s1)C1CC1 (stereo unspecified)	.	i	.	?	.
CCn1cc(CN(C)C(=O)/C=C/c2ccc([N+](=O)[O-])cc2)c(C)n1	-1%	i	-4%	18µM*	-9%
COc1cc(CNC(=O)c2ccc3nc(CCc4ccccc4)oc3c2)cc(OC)c1OC	.	i	.	i	.
CCN1CCN(C(=O)c2ccc(CS(=O)(=O)Cc3ccccc3Cl)o2)CC1	.	i	.	i	.
CCN(CC(=O)Nc1ccccc1OC)C(=O)CN1C(=O)NC(C)(c2ccc3ccccc3c2)C1=O (stereo unspecified)	1%	i	3%	i	.
Cc1cc(NS(=O)(=O)c2ccc(NC(=S)NC(=O)c3cccnc3)cc2)no1	-9%	i	3.3µM*	i	7%
O=C(Nc1nc(-c2ccc(S(=O)(=O)N3CCCCCC3)cc2)cs1)c1cccs1	8%	i	-7%	i	13µM*
CN(C)S(=O)(=O)c1ccc2nnn(OCC(=O)NC3CCS(=O)(=O)C3)c2c1 (stereo unspecified)	-1%	i	-20%	i	4%
CN1CCN(S(=O)(=O)c2ccc(Sc3nnnn3-c3ccccc3)c([N+](=O)[O-])c2)CC1	6.5µM*	?	16µM*	?	-25%
CC(C)(C)n1nnnc1CN1CCN(C(c2ccccc2)c2ccccc2)CC1	3%	i	-3%	?	18µM*
CC1=Nc2ccccc2/C1=C/c1c(N)n2c(S(=O)(=O)CC(C)C)nsc2nc1=O	15µM*	i	2%	i	15%
Cc1ccc(CNS(=O)(=O)c2ccc(F)c(C(=O)Nc3ccc(C)c(F)c3)c2)cc1	.	i	.	i	.
